# Assay results as given in ChEMBL document CHEMBL3988442, “University of Dundee, Small-Polar-MMV Screening Library” (2021).
# For part of these data: Entries with a potency or affinity are not part of this list.
# Experiments:
# Set-up in all cases: scale not given: direction of the effect not stated beside the values
# [1] = molecular target: Protein translocase subunit SecA (Escherichia coli (strain K12)) (UniProt P10408); test: Assay to Identify E. coli SecA ATPase Inhibitors; assay type: functional; conditions: 30 µM
# Sequence of Protein translocase subunit SecA (Escherichia coli (strain K12)) (P10408 whole entry): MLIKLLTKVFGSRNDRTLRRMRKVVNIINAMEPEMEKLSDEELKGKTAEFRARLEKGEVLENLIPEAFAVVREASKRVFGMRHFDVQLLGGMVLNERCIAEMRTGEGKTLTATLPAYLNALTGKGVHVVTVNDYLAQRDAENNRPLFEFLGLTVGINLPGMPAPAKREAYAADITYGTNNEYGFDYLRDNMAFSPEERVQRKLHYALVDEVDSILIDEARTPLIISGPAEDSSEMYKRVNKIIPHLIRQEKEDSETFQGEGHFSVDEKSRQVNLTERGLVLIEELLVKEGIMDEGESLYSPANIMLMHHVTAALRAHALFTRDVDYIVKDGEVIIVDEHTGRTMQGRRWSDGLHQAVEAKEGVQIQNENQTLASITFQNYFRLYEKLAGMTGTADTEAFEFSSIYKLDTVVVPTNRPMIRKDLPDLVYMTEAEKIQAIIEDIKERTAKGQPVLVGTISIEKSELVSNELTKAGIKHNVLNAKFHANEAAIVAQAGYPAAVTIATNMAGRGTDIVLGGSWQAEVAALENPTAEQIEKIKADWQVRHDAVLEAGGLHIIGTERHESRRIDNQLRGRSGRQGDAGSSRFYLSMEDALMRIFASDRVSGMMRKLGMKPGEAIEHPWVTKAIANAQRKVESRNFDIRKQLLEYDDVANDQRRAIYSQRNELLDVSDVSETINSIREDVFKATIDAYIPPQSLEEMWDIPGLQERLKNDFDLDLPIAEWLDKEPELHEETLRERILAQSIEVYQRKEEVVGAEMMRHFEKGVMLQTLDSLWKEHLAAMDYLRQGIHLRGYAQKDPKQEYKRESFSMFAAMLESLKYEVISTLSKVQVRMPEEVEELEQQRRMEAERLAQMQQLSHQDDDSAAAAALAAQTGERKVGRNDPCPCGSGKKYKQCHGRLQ
# [2] = molecular target: T1, Ubiquitin-activating enzyme e1, putative (Leishmania donovani (strain BPK282A1)) (UniProt E9BSI1); test: Leishmania donovani Ubiquitin Activating Enzyme (LdE1); assay type: functional; conditions: 30 µM
# T1 sequence (whole entry): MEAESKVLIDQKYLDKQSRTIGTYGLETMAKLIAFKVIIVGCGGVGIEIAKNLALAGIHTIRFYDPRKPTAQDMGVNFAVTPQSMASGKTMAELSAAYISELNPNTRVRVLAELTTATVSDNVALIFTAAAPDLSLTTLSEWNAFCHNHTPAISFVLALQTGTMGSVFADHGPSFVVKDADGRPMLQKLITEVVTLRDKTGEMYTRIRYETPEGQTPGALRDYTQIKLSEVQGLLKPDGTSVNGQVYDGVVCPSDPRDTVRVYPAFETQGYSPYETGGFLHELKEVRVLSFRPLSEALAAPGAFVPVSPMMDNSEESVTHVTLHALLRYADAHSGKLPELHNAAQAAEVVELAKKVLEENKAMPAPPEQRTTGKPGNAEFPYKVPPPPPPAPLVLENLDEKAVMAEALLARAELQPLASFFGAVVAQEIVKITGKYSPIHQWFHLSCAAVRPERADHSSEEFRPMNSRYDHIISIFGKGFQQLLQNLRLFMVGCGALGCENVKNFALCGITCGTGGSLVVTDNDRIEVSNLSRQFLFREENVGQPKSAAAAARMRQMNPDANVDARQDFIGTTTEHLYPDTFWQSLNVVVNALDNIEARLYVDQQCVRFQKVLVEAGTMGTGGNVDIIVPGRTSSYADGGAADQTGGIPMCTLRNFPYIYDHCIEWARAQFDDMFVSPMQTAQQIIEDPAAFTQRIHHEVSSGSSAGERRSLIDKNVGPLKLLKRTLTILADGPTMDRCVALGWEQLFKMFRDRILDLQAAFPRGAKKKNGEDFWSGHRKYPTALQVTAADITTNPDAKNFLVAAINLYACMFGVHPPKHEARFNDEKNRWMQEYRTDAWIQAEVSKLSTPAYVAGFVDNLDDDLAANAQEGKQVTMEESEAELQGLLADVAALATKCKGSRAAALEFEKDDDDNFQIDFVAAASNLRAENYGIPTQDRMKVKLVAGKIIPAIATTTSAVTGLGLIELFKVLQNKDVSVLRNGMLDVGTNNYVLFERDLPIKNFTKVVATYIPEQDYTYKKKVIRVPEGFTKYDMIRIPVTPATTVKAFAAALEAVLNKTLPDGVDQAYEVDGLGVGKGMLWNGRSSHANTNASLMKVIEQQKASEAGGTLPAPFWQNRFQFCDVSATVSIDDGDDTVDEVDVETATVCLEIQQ
# [3] = molecular target: AMP-activated protein kinase, AMPK (Homo sapiens) (UniProt P54646+O43741+P54619+Q9UGJ0+Q9Y478+Q13131+Q9UGI9); test: AMP-dependent Kinase enzyme assay. An in vitro enzyme assay that detects ADP turnover that is directly proportional to AMPK activity. This uses naive AMPK that is activated during the assay with MK-8722; assay type: functional; conditions: 30 µM
# [4] = molecular target: Sialic acid-binding Ig-like lectin 9 (Homo sapiens) (UniProt Q9Y336); test: Hs-Siglec9 ALPHAscreen SOP 20170721; conditions: 10 µM
# Sequence of Sialic acid-binding Ig-like lectin 9 (Homo sapiens) (Q9Y336 whole entry): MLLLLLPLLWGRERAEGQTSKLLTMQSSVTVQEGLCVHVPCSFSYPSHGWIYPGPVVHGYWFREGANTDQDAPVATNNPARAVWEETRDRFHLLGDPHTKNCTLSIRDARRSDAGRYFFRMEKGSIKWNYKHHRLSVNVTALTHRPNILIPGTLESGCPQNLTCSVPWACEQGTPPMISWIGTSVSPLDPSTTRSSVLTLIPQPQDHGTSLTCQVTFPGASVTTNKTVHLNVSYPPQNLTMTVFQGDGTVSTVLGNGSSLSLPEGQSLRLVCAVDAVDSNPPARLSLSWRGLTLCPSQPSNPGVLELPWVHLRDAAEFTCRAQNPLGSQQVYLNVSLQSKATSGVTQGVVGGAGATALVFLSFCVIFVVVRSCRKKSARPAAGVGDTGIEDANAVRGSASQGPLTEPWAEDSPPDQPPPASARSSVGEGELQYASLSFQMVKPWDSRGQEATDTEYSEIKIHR
# Trypanosoma cruzi = test: Trypanosoma cruzi phosphomannomutase and mannose-1-phosphate guanylyltransferase assay; assay type: functional; conditions: 10 µM
# [5] = molecular target: T2, Arginase-2, mitochondrial (Homo sapiens) (UniProt P78540); test: in vitro enzyme assay to detect the production of urea directly proportional to the activity of Arginase II; assay type: functional; conditions: 33.3 µM; also: in the data most compounds retested in dose-response had high values
# T2 sequence (whole entry): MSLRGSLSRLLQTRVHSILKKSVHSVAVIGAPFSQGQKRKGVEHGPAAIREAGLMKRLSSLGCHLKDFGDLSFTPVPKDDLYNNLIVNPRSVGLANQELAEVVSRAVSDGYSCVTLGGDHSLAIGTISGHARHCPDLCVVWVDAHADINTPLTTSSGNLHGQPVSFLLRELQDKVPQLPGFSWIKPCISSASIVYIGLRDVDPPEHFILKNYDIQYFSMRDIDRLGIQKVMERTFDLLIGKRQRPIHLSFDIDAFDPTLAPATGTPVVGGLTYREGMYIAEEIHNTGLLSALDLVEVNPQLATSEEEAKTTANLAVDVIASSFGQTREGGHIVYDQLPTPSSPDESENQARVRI
# [6] = molecular target: T3, Proteasome subunit beta (Trypanosoma cruzi) (UniProt O96673); test: Trypanosoma cruzi proteasome chymotrypsin-like activity (TcProtChymo) assay.; also: in the data most compounds retested in dose-response had high values; assay type: functional; conditions: 9.37 µM
# T3 sequence (whole entry): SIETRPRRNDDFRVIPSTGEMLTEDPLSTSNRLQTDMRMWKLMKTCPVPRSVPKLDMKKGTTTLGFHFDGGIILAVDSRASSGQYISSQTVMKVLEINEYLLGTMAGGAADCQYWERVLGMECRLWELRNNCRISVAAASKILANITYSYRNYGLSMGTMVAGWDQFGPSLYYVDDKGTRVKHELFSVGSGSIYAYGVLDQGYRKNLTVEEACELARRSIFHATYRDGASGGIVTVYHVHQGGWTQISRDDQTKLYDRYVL
# Homo sapiens = species on record: Homo sapiens; test: To identify inhibition of the IFN signalling (Jak-Stat) pathway via expression of an eGFP reporter gene under the control of an IFN-stimulated response element (ISRE) containing MxA promoter.; assay type: functional; conditions: 30 µM
# [7] = molecular target: T4, Tyrosyl-tRNA synthetase, putative (Trypanosoma cruzi (strain CL Brener)) (UniProt Q4DSP6); test: Trypanosoma cruzi tyrosyl tRNA synthetase (TcYRS) _High Tyrosine SOP; assay type: functional; conditions: 30 µM; also: in the data most compounds retested in dose-response had high values
# T4 sequence (whole entry): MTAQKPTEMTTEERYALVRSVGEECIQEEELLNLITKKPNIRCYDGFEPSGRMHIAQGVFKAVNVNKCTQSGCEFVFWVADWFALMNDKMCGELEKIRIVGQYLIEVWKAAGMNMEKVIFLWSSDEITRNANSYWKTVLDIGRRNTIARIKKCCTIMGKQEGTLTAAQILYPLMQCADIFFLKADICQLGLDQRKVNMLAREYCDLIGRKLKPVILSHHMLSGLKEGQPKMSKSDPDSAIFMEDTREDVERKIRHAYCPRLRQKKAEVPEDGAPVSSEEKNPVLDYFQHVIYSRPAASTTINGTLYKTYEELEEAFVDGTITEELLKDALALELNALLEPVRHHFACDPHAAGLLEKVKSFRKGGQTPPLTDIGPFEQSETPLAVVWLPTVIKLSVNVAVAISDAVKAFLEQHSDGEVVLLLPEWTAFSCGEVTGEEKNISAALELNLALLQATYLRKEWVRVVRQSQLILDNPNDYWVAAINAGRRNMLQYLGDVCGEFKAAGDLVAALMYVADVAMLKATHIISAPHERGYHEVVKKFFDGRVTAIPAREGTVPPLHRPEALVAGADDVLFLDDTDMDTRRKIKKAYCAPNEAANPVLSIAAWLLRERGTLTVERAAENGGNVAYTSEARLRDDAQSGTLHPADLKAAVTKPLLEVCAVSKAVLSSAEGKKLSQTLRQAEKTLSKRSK
# [8] = molecular target: T4, Tyrosyl-tRNA synthetase, putative (Trypanosoma cruzi (strain CL Brener)); test: Trypanosoma cruzi tyrosyl tRNA synthetase (TcYRS) SOP; assay type: functional; conditions: 30 µM
# [9] = molecular target: Chromo domain-containing protein 1 (Saccharomyces cerevisiae (strain ATCC 204508 / S288c) (Baker's yeast)) (UniProt P32657); test: ScCHD-1 Enzyme Inhibition Assay; assay type: functional; conditions: 30 µM; also: in the data most compounds retested in dose-response had high values
# Sequence of Chromo domain-containing protein 1 (Saccharomyces cerevisiae (strain ATCC 204508 / S288c) (Baker's yeast)) (P32657 whole entry, the tested form may be a part): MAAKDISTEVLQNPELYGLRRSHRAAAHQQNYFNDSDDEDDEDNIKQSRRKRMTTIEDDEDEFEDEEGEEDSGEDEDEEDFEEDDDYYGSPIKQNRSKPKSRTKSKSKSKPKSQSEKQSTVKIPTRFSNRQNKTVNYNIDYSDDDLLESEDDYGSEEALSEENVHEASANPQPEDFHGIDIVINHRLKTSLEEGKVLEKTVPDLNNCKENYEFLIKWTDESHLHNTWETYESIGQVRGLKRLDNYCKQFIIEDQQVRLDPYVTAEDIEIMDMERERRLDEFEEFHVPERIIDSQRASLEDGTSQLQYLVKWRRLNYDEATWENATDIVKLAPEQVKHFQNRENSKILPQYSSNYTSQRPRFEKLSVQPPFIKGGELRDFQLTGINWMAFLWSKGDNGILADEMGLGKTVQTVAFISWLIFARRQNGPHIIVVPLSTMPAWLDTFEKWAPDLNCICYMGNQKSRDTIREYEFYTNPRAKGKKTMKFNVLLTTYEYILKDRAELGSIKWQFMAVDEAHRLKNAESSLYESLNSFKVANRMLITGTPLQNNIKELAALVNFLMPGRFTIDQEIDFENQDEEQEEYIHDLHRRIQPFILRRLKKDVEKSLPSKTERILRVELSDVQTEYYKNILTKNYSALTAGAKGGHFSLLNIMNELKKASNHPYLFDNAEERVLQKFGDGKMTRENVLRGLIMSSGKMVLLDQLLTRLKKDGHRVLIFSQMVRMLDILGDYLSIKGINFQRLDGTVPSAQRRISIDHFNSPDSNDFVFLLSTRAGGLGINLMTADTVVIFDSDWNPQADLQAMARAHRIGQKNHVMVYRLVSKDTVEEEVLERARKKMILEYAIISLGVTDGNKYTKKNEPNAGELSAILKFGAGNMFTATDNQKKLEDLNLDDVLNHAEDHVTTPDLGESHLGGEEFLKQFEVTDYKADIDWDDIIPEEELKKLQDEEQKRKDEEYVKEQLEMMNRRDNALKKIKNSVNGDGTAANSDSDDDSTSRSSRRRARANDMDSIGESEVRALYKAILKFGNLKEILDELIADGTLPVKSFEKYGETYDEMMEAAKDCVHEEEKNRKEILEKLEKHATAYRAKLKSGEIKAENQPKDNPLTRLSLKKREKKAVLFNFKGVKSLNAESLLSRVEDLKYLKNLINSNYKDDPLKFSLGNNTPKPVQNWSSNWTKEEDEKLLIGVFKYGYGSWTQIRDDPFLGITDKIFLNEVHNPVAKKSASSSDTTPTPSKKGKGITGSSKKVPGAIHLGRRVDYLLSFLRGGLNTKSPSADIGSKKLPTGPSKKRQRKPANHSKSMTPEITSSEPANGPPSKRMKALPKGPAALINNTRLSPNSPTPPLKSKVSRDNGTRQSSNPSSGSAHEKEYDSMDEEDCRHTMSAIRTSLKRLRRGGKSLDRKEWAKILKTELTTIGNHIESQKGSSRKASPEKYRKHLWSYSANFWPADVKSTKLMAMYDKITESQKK
Structure (SMILES),Percent Effect [1] [%],Percent Effect [2] [%],Percent Effect [3] [%],Percent Effect [4] [%],Percent Effect (Trypanosoma cruzi) [%],Percent Effect [5] [%],Percent Effect [6] [%],Percent Effect (Homo sapiens) [%],Percent Effect [7] [%],Percent Effect [8] [%],Percent Effect [9] [%]
COc1ccc(CCNC(=O)NC2CCCC2)cc1OC,0.159,8.11,-0.309,3.69,-1.16,3.33,13.3,6.13,5.82,9.76,-3.01
Cc1ccc(N2CCC3(CC2)CC(OCC(=O)N(C)C)CO3)nn1 (stereo unspecified),-2.67,5.41,1.03,-1.72,-0.684,2.23,14.9,-14.6,2.16,12.8,2.16
CC(=O)N1CCCN(c2nccc(-c3cn(C)nc3C)n2)CC1,-5.23,5.33,-0.173,25.5,0.682,0,9.24,-1.59,0.546,8.64,-7.43
CN1CCc2cc(C(CNS(=O)(=O)c3cccs3)N3CCCC3)ccc21 (stereo unspecified),-1.64,13,7.05,-7.92,-5.42,-9.68,8.88,12.5,0,8.97,-8.44
CS(=O)(=O)NC1CCCN(C(=O)NCc2cccnc2)C1 (stereo unspecified),-2.71,15.6,3.96,1.09,2.25,1.9,14.2,-2.36,7.62,18.8,-11.9
Cc1nc(C2CCCN2CC(=O)N2CCCc3ccccc32)no1 (stereo unspecified),-2.99,-13.2,-3.99,5.27,6.77,3.45,0,6.64,4.41,4.88,-4.73
Cc1nnc(N2CC[C@H](OCC3CC3)[C@@H](Cc3ccccc3)C2)s1,-2.17,-5.33,8.54,9.81,5.99,-31.7,7.01,-7.72,0,5,-3.2
O=C(Cn1ccnc1)N1C[C@@H]2CC[C@H](Oc3ccccc3Cl)[C@@H]2C1,-7.33,-4.05,13.2,1.9,0.198,-3.94,-1.09,31.6,0,-1.3,1.94
O=C(c1cc(Cl)c2c(c1)OCO2)N1CCN(c2ccccn2)CC1,-2.8,5.48,-6.15,5.68,1.37,3.64,16.1,14.1,7.53,15,-12.5
O=c1ccc2c(n1CCN1CCCC1)CCN(Cc1ccoc1)CC2,-1.68,8.22,-4.13,13.3,7.94,-9.58,10.7,19.6,8.33,13.6,-2.06
CC(NC(=O)NCc1ccc(Cl)cc1)c1ccccn1 (stereo unspecified),-1.55,1.27,3.12,3.62,5.23,-6.24,12,12.2,2.08,0,-24.6
O=C1CC2(CCN(CCO)CC2)CN1Cc1cc(F)cc(F)c1,-3.75,6.94,-9.77,27.6,4.18,13.7,11.2,-13.2,2.1,10.3,-9.52
CN1[C@H](Cn2cncn2)C[C@@H]2CN(Cc3cccc(C#N)c3)CC[C@@H]21,-1.53,13.5,-0.719,-6.04,0,-2.5,15,-2.04,9.9,13.4,2.31
O=C(COc1cccc(Br)c1)N1CCN(c2nccs2)CC1,-4.01,18.7,3.31,10.4,4.58,47.4,19.4,26.2,3.83,16.1,84.6
O=S(=O)(Cc1ccccc1)NCc1ccco1,-2.2,-1.39,13.3,0.175,0.68,0,-1.4,6.12,3.16,2.56,0.387
Cc1occc1C(=O)N1CCC2(CCC(=O)N(CC(N)=O)C2)CC1,-6.56,-4.17,0.341,3.65,-3.6,2.21,10.9,3,-2.1,-7.69,-2.07
c1ncn(CC2CCCN(Cc3nc(C4CC4)no3)C2)n1 (stereo unspecified),-5.67,10.1,-7.43,8.58,8.59,-4.56,-3.36,-5.79,6.4,13.9,-1.7
COCCN1CCC(NC(=O)C2(c3cc(C)cc(C)c3)CC2)CC1,-5.08,0,-4.53,-1.6,-1.59,0.719,-1.95,-10.6,1.48,-1.24,6.15
CNC(=O)CC1CC2(CCN(Cc3nccs3)CC2)c2ccccc21 (stereo unspecified),-3.09,16.2,-8.78,1.43,3.52,3.75,11.8,-4.56,7.92,8.54,-7.65
CCc1noc(C2CCCCN2C(=O)c2ccn(C3CCCC3)n2)n1 (stereo unspecified),-3.89,20,-10.1,-4.33,5.89,-15.3,13.7,24.3,9.52,12.8,-15.7
CC(C)OCCN1CCC(N2CCN(C)C2=O)CC1,-8.32,10.4,-1.47,4.31,8.24,-6.05,-1.18,6.82,4.85,14.6,-9.74
